Results published in the supplement of paper PMC8975748.
Counter-ions that a name gives are not always drawn.

Each molecule was assayed on Saccharomyces cerevisiae BY4741 SeMeCo community (assay: z-score of subpopulation abundance vs DMSO median, subpopulation auxotrophic for H; higher = larger share of this subpopulation than in DMSO controls). Conditions: 10 µM; 24 h; SM minimal medium; subpopulation (auxotrophy): H.
Method: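 Fluorescent four-plasmid SeMeCo (self-establishing metabolically cooperating S. cerevisiae BY4741 community; plasmids pH-mRuby2, pL-mWasabi, pU-eCFP, pM-TagRFP657) was grown 24 h in minimal SM medium with each Selleck FDA-approved drug at 10 µM in 384-well plates. Cells were fixed and imaged by high-content confocal microscopy. For each auxotrophic subpopulation (and the prototroph), a z-score gives the deviation from the DMSO vehicle-control population median.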
`C[C@@H]1CC[C@H]2[C@@H](C)C(=O)O[C@@H]3O[C@@]4(C)CC[C@@H]1[C@]32OO4` [Artemisinin] was tested, and the “z-score of subpopulation abundance” value was 1.06.
In the case of `CN1[C@@H]2C[C@@H](OC(=O)[C@H](CO)c3ccccc3)C[C@H]1[C@@H]1O[C@@H]12` [Scopolamine HBr], the “z-score of subpopulation abundance” value is reported as -0.96.
In the case of `C[C@@H]1O[C@@H](O[C@H]2C[C@@H](O)[C@]3(CO)[C@H]4[C@H](O)C[C@]5(C)[C@@H](C6=CC(=O)OC6)CC[C@]5(O)[C@@H]4CC[C@]3(O)C2)[C@H](O)[C@H](O)[C@H]1O` [Ouabain], the “z-score of subpopulation abundance” value is reported as -1.13.
For `C=C[C@H]1CN2CC[C@H]1C[C@H]2[C@H](O)c1ccnc2ccccc12` [Cinchonidine], the “z-score of subpopulation abundance” value was -0.15.
In the case of `C=CC[C@]1(O)CC[C@H]2[C@@H]3CCC4=CC(=O)CCC4=C3C=C[C@@]21C` [Altrenogest], the “z-score of subpopulation abundance” value is reported as 0.24.
For `Cc1cc(O)ccc1Cl` [Chlorocresol], the “z-score of subpopulation abundance” value was -0.85.
In the case of `CCCN1C[C@H](CSC)C[C@@H]2c3cccc4[nH]cc(c34)C[C@H]21` [Pergolide Mesylate], the “z-score of subpopulation abundance” value is reported as -0.28.
In the case of `CN1[C@@H]2CC[C@H]1C[C@@H](OC(=O)C(CO)c1ccccc1)C2` (some centres undefined) [Atropine sulfate monohydrate], the “z-score of subpopulation abundance” value is reported as -0.43.
With `CC[C@H]1CN2CC[C@]3(C(=O)Nc4ccccc43)[C@@H]2C[C@@H]1/C(=C\OC)C(=O)OC` [Rhynchophylline] the “z-score of subpopulation abundance” value was -0.08.
`CN(C)[C@@H]1C(=O)C(C(N)=O)=C(O)[C@@]2(O)C(=O)C3=C(O)c4c(O)ccc(Cl)c4[C@@](C)(O)[C@H]3C[C@@H]12` [Chlortetracycline HCl] was tested, and the “z-score of subpopulation abundance” value was 0.94.
`Nc1nc(N)nc(NC2CC2)n1` [Cyromazine] was tested, and the “z-score of subpopulation abundance” value was 0.14.
In the case of `CCN(CC)CCOC(=O)C(O)(c1ccccc1)c1ccccc1` [Benactyzine hydrochloride], the “z-score of subpopulation abundance” value is reported as -0.16.
With `C[N+](C)(C)CCCCCCCCCC[N+](C)(C)C` [Decamethonium Bromide] the “z-score of subpopulation abundance” value was 0.07.
With `CN(C)C(=O)Oc1cccc([N+](C)(C)C)c1` [Neostigmine Bromide] the “z-score of subpopulation abundance” value was 0.03.
For `O=[N+]([O-])C(Br)(CO)CO` [Bronopol], the “z-score of subpopulation abundance” value was -0.52.
In the case of `Oc1cccc2cccnc12` [8-Hydroxyquinoline], the “z-score of subpopulation abundance” value is reported as 0.93.
`Nc1ccncc1` [4-Aminopyridine] was tested, and the “z-score of subpopulation abundance” value was -0.01.
With `O=c1[nH]c2ccccc2n1CCCN1CCC(n2c(=O)[nH]c3cc(Cl)ccc32)CC1` [Domperidone] the “z-score of subpopulation abundance” value was 0.24.
With `CCN(C)C(=O)Oc1cccc([C@H](C)N(C)C)c1` [Rivastigmine Tartrate] the “z-score of subpopulation abundance” value was -0.17.
With `C#C[C@]1(O)C=C[C@H]2[C@@H]3CCC4=CC(=O)CC[C@@H]4[C@H]3CC[C@@]21CC` [Gestodene] the “z-score of subpopulation abundance” value was 0.25.
In the case of `C[N+]1(C)[C@@H]2C[C@@H](OC(=O)[C@H](CO)c3ccccc3)C[C@H]1[C@@H]1O[C@@H]12` [Methscopolamine], the “z-score of subpopulation abundance” value is reported as 0.28.
`COc1ccc2[nH]cc(CCN)c2c1` [5-Methoxytryptamine] was tested, and the “z-score of subpopulation abundance” value was -0.85.
In the case of `C=C(C)[C@H]1Cc2c(ccc3c2O[C@@H]2COc4cc(OC)c(OC)cc4[C@@H]2C3=O)O1` [Rotenone (Barbasco)], the “z-score of subpopulation abundance” value is reported as 0.51.
`CC(C)=CCOc1c2occc2cc2ccc(=O)oc12` [Imperatorin] was tested, and the “z-score of subpopulation abundance” value was 0.08.
`CCN(C)C(=O)Oc1cccc([C@H](C)N(C)C)c1` [Rivastigmine] was tested, and the “z-score of subpopulation abundance” value was -0.34.
`Cc1cc(C(C#N)c2ccc(Cl)cc2)c(Cl)cc1NC(=O)c1cc(I)cc(I)c1O` (centres undefined) [Closantel] was tested, and the “z-score of subpopulation abundance” value was -0.23.
For `O=c1cccc2n1C[C@@H]1CNC[C@H]2C1` [Cytisine], the “z-score of subpopulation abundance” value was -0.04.
In the case of `C=CN1CCCC1=O.II` [Povidone iodine], the “z-score of subpopulation abundance” value is reported as 1.96.
With `CC(=O)OCC1=C(C(=O)O)N2C(=O)C(N)C2SC1` (centres undefined) [7-Aminocephalosporanic acid] the “z-score of subpopulation abundance” value was 0.4.
`CC(NC(C)(C)C)C(=O)c1cccc(Cl)c1` (centres undefined) [Amfebutamone (Bupropion) HCl] was tested, and the “z-score of subpopulation abundance” value was -0.63.
For `C[CH2][Hg][S]c1ccccc1C(=O)[O-].[Na+]` [Thimerosal], the “z-score of subpopulation abundance” value was 7.64.
`CCOC(=O)Nc1ccc(NCc2ccc(F)cc2)cc1N` [Retigabine 2HCl] was tested, and the “z-score of subpopulation abundance” value was 1.44.
In the case of `C=CCN1C[C@H](C(=O)N(CCCN(C)C)C(=O)NCC)C[C@@H]2c3cccc4[nH]cc(c34)C[C@H]21` [Cabergoline], the “z-score of subpopulation abundance” value is reported as -0.38.
`COc1ccc2c3c([nH]c2c1)C(C)=NCC3` [Harmaline] was tested, and the “z-score of subpopulation abundance” value was 2.23.
